PubChem BioAssay (NCI)
This is part of a sample that, as a whole, favours compounds with a hit. Of some 83,000 tested, about 20% had one in any assay.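 Compound tested at a single concentration for 48 hours in 96-well plates; a percent growth value below 10 was scored as active.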 The source made the active and inactive calls.

How the values were obtained:
Assay in all cases: NCI-60 one-dose screen, 48 h (100 = growth as untreated, 0 = no growth, -100 = all killed)
HCT-15 colon = details: 10 µM unless noted
HT29 colon = details: 10 µM unless noted
SNB-19 CNS = details: 10 µM unless noted
U251 CNS = details: 10 µM unless noted
PC-3 prostate = details: 10 µM unless noted
UACC-62 melanoma = details: 10 µM unless noted
LOX IMVI melanoma = details: 10 µM unless noted
SK-MEL-28 melanoma = details: 10 µM unless noted
SK-MEL-2 melanoma = details: 10 µM unless noted
EKVX NSCLC = details: 10 µM unless noted
SN12C renal = details: 10 µM unless noted
UO-31 renal = details: 10 µM unless noted
TK-10 renal = details: 10 µM unless noted
ACHN renal = details: 10 µM unless noted
CAKI-1 renal = details: 10 µM unless noted
CCRF-CEM leukemia = details: 10 µM unless noted
MOLT-4 leukemia = details: 10 µM unless noted
SK-MEL-5 melanoma = details: 10 µM unless noted
A498 renal = details: 10 µM unless noted
SNB-75 CNS = details: 10 µM

| Compound | growth (HCT-15 colon) | growth (HT29 colon) | growth (SNB-19 CNS) | growth (U251 CNS) | growth (PC-3 prostate) | growth (UACC-62 melanoma) | growth (LOX IMVI melanoma) | growth (SK-MEL-28 melanoma) | growth (SK-MEL-2 melanoma) | growth (EKVX NSCLC) | growth (SN12C renal) | growth (UO-31 renal) | growth (TK-10 renal) | growth (ACHN renal) | growth (CAKI-1 renal) | growth (CCRF-CEM leukemia) | growth (MOLT-4 leukemia) | growth (SK-MEL-5 melanoma) | growth (A498 renal) | growth (SNB-75 CNS) |
| --- | --- | --- | --- | --- | --- | --- | --- | --- | --- | --- | --- | --- | --- | --- | --- | --- | --- | --- | --- | --- |
| COc1cc(-c2nc(N=Nc3c(O)[nH]c4ccc(Br)cc34)[nH]c(=O)c2C#N)cc(OC)c1OC | 98.6% (inactive) | 106% (inactive) | 100% (inactive) | 99.7% (inactive) | 98.8% (inactive) | 96.1% (inactive) | 98.2% (inactive) | 111% (inactive) | 102% (inactive) | 100% (inactive) | 97.4% (inactive) | 90% (inactive) | 111% (inactive) | 101% (inactive) | 91.1% (inactive) | 94.5% (inactive) | 96.2% (inactive) |  |  |  |
| N[C@@H]1CCN(C(=O)c2cc3cc(Cl)c(F)c(F)c3[nH]2)C1 | 96.8% (inactive) | 88% (inactive) | 90.2% (inactive) | 86.2% (inactive) | 90.5% (inactive) | 104% (inactive) | 84% (inactive) | 105% (inactive) | 99.4% (inactive) | 86.9% (inactive) | 90.6% (inactive) | 63.4% (inactive) | 101% (inactive) | 90.9% (inactive) | 68% (inactive) | 102% (inactive) | 94.7% (inactive) |  |  |  |
| CCN(CC)CCC(CNc1ccnc2cc(Cl)ccc12)c1ccccc1 (stereo unspecified) | 34.1% (inactive) | 7.02% (active) |  | 50.7% (inactive) | 56.5% (inactive) | 57.6% (inactive) | 39% (inactive) | -99.9% (active) | 56.2% (inactive) | 90% (inactive) | 75.8% (inactive) | 15.2% (inactive) | 55.9% (inactive) | 35.3% (inactive) | 43.4% (inactive) | 58.6% (inactive) | 50.7% (inactive) | -75.2% (active) | 42.3% (inactive) |  |
| O=Nc1c(-c2cccc([N+](=O)[O-])c2)nc2ncccn12 | 73.7% (inactive) | 79.5% (inactive) |  | 96.9% (inactive) | 66.5% (inactive) | 92.8% (inactive) | 95.4% (inactive) | 115% (inactive) | 85.2% (inactive) | 108% (inactive) | 91.5% (inactive) | -3.03% (active) | 85% (inactive) | 29.1% (inactive) |  | -27.2% (active) | 7.7% (active) | 96.2% (inactive) | 103% (inactive) |  |
| Cc1cc(N/N=C/c2nc(-c3ccccc3)oc2C)c2cc(Br)ccc2n1 | 43.6% (inactive) | 65.6% (inactive) |  | 38.5% (inactive) | 79.5% (inactive) | 88.3% (inactive) | -31.7% (active) | 26% (inactive) | 106% (inactive) | 107% (inactive) | 32.3% (inactive) | 78.1% (inactive) | 101% (inactive) | 89.9% (inactive) | 80% (inactive) | 27.7% (inactive) | 50.5% (inactive) | 103% (inactive) | 66.1% (inactive) |  |
| CCOC(=O)C1CCNC(=O)C1=O (stereo unspecified) | 111% (inactive) |  | 101% (inactive) | 111% (inactive) | 105% (inactive) | 101% (inactive) | 97.8% (inactive) | 112% (inactive) | 107% (inactive) | 122% (inactive) | 97.3% (inactive) | 94.2% (inactive) | 103% (inactive) | 105% (inactive) | 97.8% (inactive) | 93.7% (inactive) | 96.6% (inactive) | 101% (inactive) | 110% (inactive) | 101% (inactive) |
| C[n+]1c(/C=C/c2c(O)ccc3ccccc23)ccc2ccccc21 | 21.6% (inactive) |  | 41.7% (inactive) | 17.3% (inactive) | 25.4% (inactive) | 44.6% (inactive) | -65.1% (active) | 66.6% (inactive) | 29.4% (inactive) | 44.8% (inactive) | 32.4% (inactive) | 22.2% (inactive) | 49.1% (inactive) | 31.6% (inactive) | 35.1% (inactive) | 10.2% (inactive) |  | 36% (inactive) | 52.9% (inactive) | 49.9% (inactive) |
| Cc1ccc2nc(Cl)cc(=O)n2c1 | 102% (inactive) |  | 105% (inactive) | 119% (inactive) | 96.9% (inactive) | 102% (inactive) | 112% (inactive) | 120% (inactive) | 107% (inactive) | 114% (inactive) | 101% (inactive) | 84.3% (inactive) | 109% (inactive) | 99.1% (inactive) | 111% (inactive) | 94.4% (inactive) | 106% (inactive) | 120% (inactive) | 107% (inactive) | 115% (inactive) |
| Cn1ccc(=O)c(S(N)(=O)=O)c1 | 109% (inactive) |  | 95.5% (inactive) | 90.7% (inactive) | 101% (inactive) | 95.8% (inactive) | 91.9% (inactive) | 116% (inactive) | 99.8% (inactive) | 89.3% (inactive) | 101% (inactive) | 69% (inactive) | 113% (inactive) | 95.5% (inactive) | 67.2% (inactive) | 99.9% (inactive) | 94.4% (inactive) | 112% (inactive) | 107% (inactive) | 79.2% (inactive) |
| COc1ccc(/C=C/c2c(C(C)=O)c(C)nc3ccccc23)cc1 | 95.8% (inactive) | 80.1% (inactive) |  | 94.8% (inactive) | 76.1% (inactive) | 52.4% (inactive) | 96.6% (inactive) |  | 75.8% (inactive) | 81.7% (inactive) | 85.6% (inactive) | 65.1% (inactive) | 77.9% (inactive) | 84.5% (inactive) | 81.4% (inactive) | 77.7% (inactive) | 73.1% (inactive) | 33.3% (inactive) | 72.8% (inactive) |  |
| NNc1cccc(/C=C/c2ccccc2)cc1=O | 33% (inactive) |  | 67.7% (inactive) | 48.5% (inactive) | 61.3% (inactive) | 54.5% (inactive) | 33.4% (inactive) | 81.9% (inactive) | 83.1% (inactive) | 47.9% (inactive) | 71.6% (inactive) | 24.9% (inactive) | 70.7% (inactive) | 37.5% (inactive) | 12.7% (inactive) | 14.1% (inactive) | 37.6% (inactive) | 62.6% (inactive) | 83.9% (inactive) | 81.3% (inactive) |
| COc1ccc2c(c1)[nH]c(=O)c1c3cccc(F)c3cn21 | 9.78% (active) |  | 39.1% (inactive) | 0.931% (active) | 2.38% (active) | 40.3% (inactive) | 38.8% (inactive) | 61.4% (inactive) | 63.3% (inactive) | 46.8% (inactive) | 39.3% (inactive) | 33.1% (inactive) | 46.8% (inactive) | 37.7% (inactive) |  | -17.5% (active) | 36.3% (inactive) | 27.6% (inactive) | 59.3% (inactive) | 76.2% (inactive) |
| COc1cc(/C=N\NC(=O)CN2CCN(c3cc4c(cc3F)c(=O)c(C(=O)N/N=C/c3cc(OC)c(OC)c(OC)c3)cn4C3CC3)CC2)cc(OC)c1OC | 101% (inactive) | 4.47% (active) |  | 2.13% (active) | -19.8% (active) | -34.7% (active) | -67.1% (active) | -11.6% (active) | -26.2% (active) | 55.2% (inactive) | -25.8% (active) | 71.8% (inactive) | 64.2% (inactive) | 93.7% (inactive) | 77.7% (inactive) | 4.32% (active) | 0.748% (active) |  | 46.6% (inactive) |  |
| C=C[C@@H]1C[C@@H]2Cc3ccccc3N1O2 | 107% (inactive) |  | 109% (inactive) | 101% (inactive) | 116% (inactive) | 101% (inactive) | 104% (inactive) | 109% (inactive) | 87.8% (inactive) | 99.5% (inactive) | 97.5% (inactive) | 102% (inactive) | 108% (inactive) | 110% (inactive) | 97.8% (inactive) | -50% (active) | 28.9% (inactive) | 107% (inactive) | 107% (inactive) | 102% (inactive) |
| C=C[C@@H]1C[C@H](O)Cc2c(C)cc(C)cc2N1 | 101% (inactive) |  | 109% (inactive) | 97.3% (inactive) | 88.6% (inactive) | 98.2% (inactive) | 77.6% (inactive) | 102% (inactive) | 111% (inactive) | 86.9% (inactive) | 95.9% (inactive) | 96% (inactive) | 85.8% (inactive) | 103% (inactive) | 97.2% (inactive) | -19% (active) | -46.2% (active) | 96.2% (inactive) | 89.9% (inactive) | 93.6% (inactive) |
